Sampled rows, rich in hits. Any-hit rate of the full collection: about 4.4%.
TIM10 inh: growth inhibitors of isogenic TIM10 control yeast, primary screen, counter-screen for tim10-1 yeast inhibitor project, luminescence, uHTS; AID 463195, 2010; S. cerevisiae TIM10 strain growth, BacTiter-Glo luminescence, 24 h; inhibition, % at 10 µM; actives 1.4% (n = 330,000);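 active = inhibition of 40% or more at the single tested concentration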;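 note: wild-type TIM10 isogenic control strain grown at permissive 25 °C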
tim23-1 inh: growth inhibitors of tim23-1 mutant yeast, primary screen, luminescence, uHTS; inhibition, % at 20 µM; S. cerevisiae tim23-1 growth, BacTiter-Glo luminescence, 24 h; actives 1.3% (n = 330,000); AID 463212, 2010;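 active = growth inhibition of the mutant yeast at or above 50%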;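 note: temperature-sensitive mutant grown at 25 °C; plate controls were DMSO-treated mutant yeast for no effect and medium wells lacking yeast for full effect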
tim10-1 inh: growth inhibitors of tim10-1 mutant yeast, primary screen, luminescence, uHTS. actives 2.2% (n = 330,000). inhibition, % at 20 µM. S. cerevisiae tim10-1 ts strain growth, BacTiter-Glo, 24 h;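 active = inhibition of at least 40%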;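 note: mutant grown at 25 °C; 0% = DMSO wells with yeast and 100% = wells holding no yeast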
PfHsp90 set2: growth inhibition of PfHsp90-expressing yeast, primary screen, antimalarial PfHsp90 inhibitor project, S. cerevisiae, BacTiter-Glo luminescence, single point, set 2; BacTiter-Glo ATP, 48 h; yeast lacking PDR1 and PDR3 efflux regulators; inhibition, % at 9.4 µM; actives 0.32% (n = 310,000); AID 504621, 2011;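 active = every replicate shows inhibition above about 80%, whatever the replicate mean, limit read from the data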;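 note: 0% = DMSO neutral controls and 100% = 20 µM radicicol positive controls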
SKKanGAS inh: S. pyogenes SKKanGAS growth inhibitors in kanamycin, primary screen, streptokinase expression inhibitor project, SKKanGAS strain, BacTiter-Glo luminescence. 6 h. inhibition, % at 7.5 µM. actives 1.3% (n = 300,000);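 active = mean replicate score, as percent of positive control median, at least 50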;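 note: strain carries kanamycin resistance gene driven by streptokinase promoter and grows in 40 µg/ml kanamycin; loss of luminescence reflects streptokinase promoter inhibition or plain growth inhibition; 0% = median of DMSO wells and 100% = positive control at its reference dose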
tim23-1 confirm: tim23-1 mutant yeast growth inhibitors, confirmation, luminescence, single concentration; inhibition, % at 20 µM; AID 463218, 2010; S. cerevisiae tim23-1 growth, BacTiter-Glo luminescence, 24 h; actives 83% (n = 4,400); shares compounds with tim23-1 inh;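 active = inhibition above about 39% in either of two replicate wells at 20 µM, limit read from the data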;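 note: temperature-sensitive tim23-1 mutant grown at 25 °C; 0% = DMSO wells with yeast and 100% = medium wells without yeast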
Active calls of the source: *.

How did CC1(C)C=Cc2c(ccc3c2OC[C@H](c2ccc(O)cc2O)C3)O1 do in these assays?
TIM10 inh: 28; tim23-1 inh: 75*; tim10-1 inh: -53; PfHsp90 set2: 106*; tim23-1 confirm: -8

How did CC1=NN(Cc2ccccc2)C(=O)C1C(c1ccc(Cl)cc1)C(C#N)C#N (stereo unspecified) do in these assays?
TIM10 inh: 16; tim23-1 inh: 35; tim10-1 inh: 39; PfHsp90 set2: 4; SKKanGAS inh: 5

What do the screens show for `Cc1ccc(OCC(=O)O/N=C(\N)c2ccncc2)c(C)c1`?
TIM10 inh: -7; tim23-1 inh: 8; tim10-1 inh: -10; PfHsp90 set2: 26; SKKanGAS inh: -3

How did CCc1sc(C(=O)Nc2ccc3c(c2)OCO3)cc1C do in these assays?
TIM10 inh: 4; tim23-1 inh: 55*; tim10-1 inh: -17; PfHsp90 set2: -8; tim23-1 confirm: 46*

Results for Cc1cc(Nc2ccccc2)nn1C(=O)c1ccccc1 ?
TIM10 inh: 30; tim23-1 inh: 51*; tim10-1 inh: 0; PfHsp90 set2: -17; SKKanGAS inh: -3; tim23-1 confirm: 52*

How did CC(C)CN(C(=O)CSc1nc2ccccc2o1)c1c(N)n(Cc2ccccc2)c(=O)[nH]c1=O do in these assays?
TIM10 inh: -4; tim23-1 inh: -13; tim10-1 inh: -24; PfHsp90 set2: -30

What do the screens show for `C=CCNC1=C(Cl)C(=O)c2ccccc2C1=O`?
TIM10 inh: 36; tim23-1 inh: 54*; tim10-1 inh: 37; PfHsp90 set2: -33; SKKanGAS inh: 8; tim23-1 confirm: 44*

Results for C[C@H]1CN(S(=O)(=O)c2c(F)cccc2F)CCN1S(=O)(=O)c1ccc2c(c1)OCCO2 ?
TIM10 inh: 6; tim23-1 inh: 35; tim10-1 inh: 14; PfHsp90 set2: -24

How did CCn1cc(C(=O)O)c(=O)c2cc(F)c(N3CCN(C(=S)NC(=O)c4ccc(F)cc4)CC3)cc21 do in these assays?
TIM10 inh: -31; tim23-1 inh: 7; tim10-1 inh: -5; PfHsp90 set2: 2; SKKanGAS inh: 25

What do the screens show for `Cc1ccc(C)c(C(=O)COC(=O)c2n[nH]c3ccccc23)c1`?
TIM10 inh: 36; tim23-1 inh: 58*; tim10-1 inh: 23; PfHsp90 set2: -3; tim23-1 confirm: 49*

How did COc1ccc(C(=O)NCC(C)C)c(OC)c1 do in these assays?
TIM10 inh: 5; tim23-1 inh: 72*; tim10-1 inh: -3; PfHsp90 set2: -8; SKKanGAS inh: 4; tim23-1 confirm: 7

What do the screens show for `Cc1c(F)cccc1NS(=O)(=O)c1ccc(N2CCCC2=O)cc1`?
PfHsp90 set2: 0

What do the screens show for `NNC(=O)c1[nH]c2ccc(Br)cc2c1-c1ccccc1`?
TIM10 inh: 23; tim23-1 inh: 53*; tim10-1 inh: 20; PfHsp90 set2: 3; SKKanGAS inh: 9; tim23-1 confirm: 50*

What do the screens show for `CCOc1ccc(Cl)cc1C1=CC(=O)C[C@H](c2ccc(OC)cc2)C1`?
TIM10 inh: -22; tim23-1 inh: 24; tim10-1 inh: 28; PfHsp90 set2: 3

How did Cc1cccc(N2C(=O)CC(Cn3nc(C)cc3C)C2=O)c1 (stereo unspecified) do in these assays?
TIM10 inh: -1; tim23-1 inh: 4; tim10-1 inh: 9; PfHsp90 set2: 5; SKKanGAS inh: 10

Results for COc1ccc(N2CCN(c3ncnc4scc(-c5ccc(F)cc5)c34)CC2)cc1 ?
TIM10 inh: 12; tim23-1 inh: 6; tim10-1 inh: 13; PfHsp90 set2: -20; SKKanGAS inh: -6

How did Fc1ccc(Oc2nc(-c3ccccn3)nc3ccccc23)cc1 do in these assays?
TIM10 inh: 15; tim23-1 inh: 50*; tim10-1 inh: 37; SKKanGAS inh: 42; tim23-1 confirm: 51*

How did O=C(COC(=O)c1n[nH]c2ccccc12)c1cccc(Br)c1 do in these assays?
TIM10 inh: 13; tim23-1 inh: 50*; tim10-1 inh: 30; PfHsp90 set2: -3; SKKanGAS inh: 39; tim23-1 confirm: 40*

What do the screens show for `O=S(=O)(NCc1ccccc1)NCc1ccc(Cl)cc1Cl`?
TIM10 inh: -40; tim23-1 inh: 7; tim10-1 inh: 2; PfHsp90 set2: 16; SKKanGAS inh: -3

Results for O=C(NCc1ccon1)C1CCC(=O)N(CCc2ccc(Cl)cc2)C1 (stereo unspecified) ?
TIM10 inh: -3; tim23-1 inh: 4; tim10-1 inh: 5; PfHsp90 set2: -5; SKKanGAS inh: -3

Results for CC1=C(C#N)c2nc(N)c(C#N)c(C)c2/C1=C\c1ccc(OCC(=O)O)c(Cl)c1 ?
TIM10 inh: 18; tim23-1 inh: 54*; tim10-1 inh: 37; PfHsp90 set2: -18; SKKanGAS inh: 13; tim23-1 confirm: 49*

Results for CNC(=O)c1c(NC(=O)c2ccc(S(=O)(=O)N3CCCCC3)cc2)sc2c1CCN(C(C)C)C2 ?
TIM10 inh: 3; tim23-1 inh: -16; tim10-1 inh: -17; PfHsp90 set2: -2; SKKanGAS inh: 43

Results for CC(=O)c1ccc(OCCOc2ccc(C#N)cc2)cc1 ?
TIM10 inh: 10; tim23-1 inh: 17; tim10-1 inh: 11; PfHsp90 set2: -1; SKKanGAS inh: 5

What do the screens show for `O=C(COC(=O)c1cncc(Br)c1)Nc1ccc(F)c(F)c1F`?
TIM10 inh: 10; tim23-1 inh: 12; tim10-1 inh: 12

What do the screens show for `CC(C)NC(=S)N/N=C/c1c[nH]c2ccccc12`?
TIM10 inh: 32; tim23-1 inh: 56*; tim10-1 inh: 36; PfHsp90 set2: -38; SKKanGAS inh: -11; tim23-1 confirm: 40*

Results for CC1CCN(S(=O)(=O)c2ccc(N/N=C(/C#N)C(N)=O)cc2)CC1 ?
TIM10 inh: -51; tim23-1 inh: 6; tim10-1 inh: 0; PfHsp90 set2: -24; SKKanGAS inh: -22

What do the screens show for `COc1ccc(-c2nc3ccccc3[nH]2)cc1`?
TIM10 inh: 36; tim23-1 inh: 63*; tim10-1 inh: -2; PfHsp90 set2: 54; SKKanGAS inh: 26; tim23-1 confirm: 57*

Results for COc1ccc(-c2cn3c(C)c(C(=O)N4CCCc5ccccc54)sc3n2)cc1 ?
TIM10 inh: 0; tim23-1 inh: 53*; tim10-1 inh: 20; PfHsp90 set2: -17; SKKanGAS inh: 35; tim23-1 confirm: 59*

How did Nc1ccc(C(=O)Nc2nc3ccccc3s2)cc1 do in these assays?
TIM10 inh: 12; tim23-1 inh: 51*; tim10-1 inh: 3; PfHsp90 set2: 25; SKKanGAS inh: -1; tim23-1 confirm: 44*

Compound activity (PubChem BioAssay)
